# Whole data set: some 33,000 sequences, median “E-score (-0.5 to 0.5)” near -0.017, cut for the highest 2% near 0.3. The sample holds the highest values, similar sequences and a random draw of the others, so the mix is not that of the screen.
# Biological target: T1, Sut1 (UniProt P53032)
# T1 sequence: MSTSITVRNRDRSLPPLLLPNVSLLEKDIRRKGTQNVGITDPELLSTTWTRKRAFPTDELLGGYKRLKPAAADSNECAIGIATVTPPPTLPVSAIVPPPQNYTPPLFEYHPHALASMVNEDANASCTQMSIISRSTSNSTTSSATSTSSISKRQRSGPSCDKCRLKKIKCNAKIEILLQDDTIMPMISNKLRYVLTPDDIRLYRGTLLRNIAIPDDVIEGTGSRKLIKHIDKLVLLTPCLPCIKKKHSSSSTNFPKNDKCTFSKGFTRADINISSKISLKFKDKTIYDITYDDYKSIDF
# Test: PBM E-score (8-mer binding enrichment) (E-score (-0.5 to 0.5)); higher = stronger / more preferred TF binding
# Details: protein concentration: 200 nM; construct: GST-full length
# Protocol: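 Universal 'all 10-mer' protein binding microarrays (Agilent AMADID 015681) probed with GST-tagged S. cerevisiae TFs (full-length or DBD) made by in vitro transcription/translation (PURExpress), about 100-200 nM. Bound TF was detected with fluorescent anti-GST. Each ungapped 8-mer (which stands for itself and its reverse complement) is scored by the PBM enrichment score (E-score), a modified Wilcoxon-Mann-Whitney statistic from -0.5 to +0.5, computed with the Universal PBM Analysis Suite. Scale: above 0.35 generally sequence-specific binding.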
row,Sequence,PBM E-score
1,GAATTTTA,0.251
2,ACACTTAC,0.0992
3,GAGCTATC,-0.0645
4,CTCCGCAG,0.364
5,TACCGGTA,0.0972
6,CATAGGGA,-0.0219
7,GCGACTTA,-0.106
8,GCTTCTTA,0.0688
9,CATACCTC,-0.0271
10,CCAGGGTC,-0.265
11,TTCCGGAA,0.395
12,ATGATCGC,-0.106
13,ATAAAATG,0.289
14,GCAGCAGA,-0.175
15,GCTCCCTA,-0.123
16,AACCGGAG,0.43
17,ATTCATGA,-0.0184
18,CCACGGAG,0.365
19,TCGGCCGA,0.323
20,CGCTGTAA,0.00093
21,CAAGATTC,0.235
22,GGGTTAAC,0.0764
23,CAATTCCA,-0.032
24,TATCTCGA,0.108
25,AGTGATTA,0.0842

row,Sequence,PBM E-score
1,AGTCTCCG,0.316
2,AATCAGAT,0.0945
3,CCAGTAGA,-0.112
4,ATGTAGTC,0.18
5,CATAATAA,0.131
6,AAGGAGTG,-0.0821
7,AATTCGGC,-0.0483
8,GAATATGA,0.0941
9,CGGCCCAA,-0.116
10,TCGGACAA,0.367
11,CGTCCGAA,0.125
12,AAACGGAT,0.209
13,GCGCTAGC,-0.26
14,ATTAAATA,0.315
15,AAGTTATA,0.186
16,CAAATTAA,0.189
17,CCCCAATC,-0.327
18,CACCGGGA,-0.0737
19,CAGTCCGA,0.411
20,AACTCGGT,0.0362
21,GGTCCGCA,0.241
22,ACCTGTGG,-0.141
23,CAGACGAA,0.298
24,AGAGCGGA,0.318
25,CCCGAGAA,0.157

row,Sequence,PBM E-score
1,TCACTTCA,-0.0869
2,CCGGAGCG,0.234
3,ACATCTGC,-0.193
4,AACTTTAA,0.325
5,GCACCTTA,-0.00495
6,GACCGGAA,0.179
7,CTCGGATA,0.126
8,ATTTATCG,0.191
9,ATTCATAA,0.127
10,GGAGGTGA,0.0437
11,AGGAGATA,-0.155
12,AATCCGAT,0.195
13,ATTAGATA,0.175
14,GGGAGAAA,-0.0502
15,AAAACTTG,0.143
16,AAAAGTCT,0.102
17,ACGGAGAT,0.435
18,CTACACAG,-0.108
19,CTATATAA,0.158
20,GACACTCC,0.314
21,CAGGAGTC,0.0824
22,ACCCCGGT,0.191
23,ACCCGGAT,-0.107
24,CCTAGCCC,-0.128
25,ATCCGCAA,-0.0823

row,Sequence,PBM E-score
1,CAGAAGGG,-0.238
2,AGCTAGGC,-0.232
3,GGCCCGGA,0.305
4,GAAACTCA,0.0707
5,GCTCTGCC,-0.128
6,TGCTTCAA,0.0485
7,CGGTTTAC,0.00822
8,CAAGTCAG,-0.0539
9,CTCCGGAG,0.487
10,AACCGAGA,0.195
11,TCCGAGCA,0.307
12,CAAAGTCC,0.282
13,CATCCGGA,0.292
14,TACAGGCA,0.085
15,CTGCTGTA,-0.0764
16,ATTCTCCG,0.409
17,ATCCGGCG,-0.00912
18,GGAACTAC,-0.062
19,ACGGTCGA,-0.135
20,GGCAGAAA,0.0918
21,TATTAATA,0.167
22,ATCAATTG,0.197
23,AATTCCCT,-0.0468
24,CGTGCAGA,-0.148
25,CTCTAAAG,-0.0246

row,Sequence,PBM E-score
1,AATATTAT,0.319
2,CTAATAAC,0.14
3,GCCGTGTA,-0.196
4,GTTTCGTA,0.0481
5,AATCTCCC,-0.268
6,CAAAATTA,0.241
7,ATCTAGGG,-0.097
8,CTATCGGC,-0.13
9,CCGCGACC,-0.177
10,ACAGCATG,-0.124
11,ACCACTCA,-0.156
12,TCCCGGAA,0.228
13,ATGTGGGG,-0.203
14,ACTAAAAA,0.353
15,ATACAAAA,0.288
16,ATCCGTCC,-0.0115
17,AGATCATA,0.155
18,AGCCGGAG,0.371
19,ATAATATA,0.301
20,AAATATAA,0.273
21,ATACAGTG,0.0667
22,GCCGGTAA,0.121
23,GATTTGAA,0.142
24,ATCCGTTA,0.275
25,CCGTACTA,0.297

row,Sequence,PBM E-score
1,ACTTCGGC,0.14
2,GTGGCAGA,-0.253
3,AGCCTCAG,-0.139
4,GAAACTGA,-0.0944
5,CTCCGTAC,0.331
6,CATATTAA,0.183
7,ACACTCGA,-0.106
8,ATGATTTC,0.299
9,ATGAATAC,0.132
10,CTGACATC,0.0186
11,ATTTATCC,0.33
12,ACCAACGC,0.014
13,ACATACTA,0.15
14,TAAAAATA,0.249
15,AGACCGGA,0.277
16,AAATCGGT,0.0195
17,AAATTATA,0.351
18,GTTAGTCA,-0.0461
19,GTATATAC,0.316
20,GATTGAAC,0.00278
21,ACCGGAAA,0.268
22,GGCCGGCA,0.00533
23,AATACAAA,0.348
24,AGAATTCA,0.115
25,CTAGGCCA,-0.145

row,Sequence,PBM E-score
1,AGTCGGAT,0.173
2,GTCCGTAA,0.342
3,CATGTCTC,-0.0334
4,GCAACTCC,0.299
5,CGATTTCA,0.0969
6,AGTGGCCA,-0.202
7,GTCGGACA,0.271
8,ACCGTTAG,0.00367
9,CTATATAG,0.0328
10,TAGTCGCA,-0.0489
11,CAATATGA,0.181
12,ATTGTATG,0.175
13,CAGACTGC,-0.135
14,AGCCTTCC,-0.158
15,AGGAGCTA,-0.155
16,AAACTATT,0.24
17,ACATCTAT,0.17
18,GTAACGGA,0.329
19,AACGTCTT,-0.113
20,GCATCGGA,0.348
21,CATAAAAA,0.161
22,CCTTCGGA,0.32
23,CACTAACG,-0.17
24,AACTTCTA,0.131
25,TCTGATAA,-0.0508

row,Sequence,PBM E-score
1,AAAGTGAA,0.191
2,AATAAATG,0.179
3,ACGGACAC,0.0824
4,CACCCCGG,0.0471
5,ACCTTGAC,-0.143
6,GTTTAACA,-0.00835
7,GACGGAGA,0.277
8,CTCCGCCA,0.171
9,GCTAGGGA,-0.308
10,ACCGTGAA,0.00123
11,CCACCCAG,-0.129
12,GTCTCGAA,-0.159
13,AACAATAT,0.331
14,ACGGTCTA,-0.0922
15,GAAAGTCC,0.326
16,CTGGACTA,-0.0898
17,GGGAAATA,0.0403
18,AAATTGCA,-0.0262
19,AACTACAT,0.141
20,CGAAAAGC,-0.0121
21,AGACTTGA,0.0388
22,TTAATAAA,0.341
23,CTCCGGCA,0.423
24,TACACCCA,0.036
25,AGTCCGAC,0.477

row,Sequence,PBM E-score
1,GCGTCCGA,-0.09
2,AGTCTCTG,-0.12
3,AGGAAAGA,0.0593
4,CGGAGCGC,0.118
5,GGACTTCA,0.321
6,GCAACGGC,-0.0987
7,CTCCGAAC,0.468
8,ACAAATAG,0.113
9,AGCCGTGA,-0.0248
10,ATCGCTAC,-0.0624
11,ATACAAAC,0.298
12,TGGGAGAA,-0.07
13,ACACGGAA,0.18
14,CACTCCTC,-0.176
15,TGTCCGAA,0.428
16,TATGAACA,0.0917
17,AAAGTTTA,0.203
18,GGCTTACA,0.0643
19,AGCCACCT,-0.248
20,ATCCGTAA,0.183
21,CCAGCTGG,-0.188
22,AACCGGCC,-0.0986

# From the supplement of paper PMC3334620
